Source: PubChem BioAssay AID977607 (Broad Institute, 2014)
Among all 1,500 compounds or so, about 460 (31%) were called active. Roughly 1% stayed inconclusive and do not appear here.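 How the source made its calls: active means curve reaches 40% activation over neutral controls at an AC40 no higher than the top valid tested concentration; inconclusive means no clear call, values can overlap the other calls; inactive means signal moving opposite to the expected increase, and the rest.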 Only a sample is shown. Potency and affinity values are given separately.

test: GLuc-reported insulin release enhancers, glucose-stimulated beta cells – cell-based, INS-1E, Gaussia luciferase, luminescence, cherry-pick, set 2, dose response (AID 977607); conditions: INS-1E GLuc insulin secretion reporter, 2-3 h, hits give high values; at 35 µM, 100% = signal doubled over neutral wells unless noted;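 further: 0% = median of the plate neutral control wells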

Max activation, inactive:
COc1ccc(CNC(=O)c2cnn3c(C(F)F)cc(C)nc23)cc1 24.2%, CC(=O)N1CCN(c2nnc(-c3ccccc3)c3ccccc23)CC1 -13.9% [at 0.005 µM, 100% = signal doubled over neutral wells], CCOC(=O)c1c(C)[nH]c(C(=O)COC(=O)c2cnccn2)c1C 27%, CCCCn1c(-c2ccncc2)nc2c1c(=O)[nH]c(=O)n2CC(C)C -13.3% [at 3.8 µM, 100% = signal doubled over neutral wells], COc1cc(OC)c(OC)cc1/C=N/n1c(C)nc2ccccc2c1=O -20.7% [at 0.42 µM, 100% = signal doubled over neutral wells], CCCc1cc(NCC2CCCO2)n2c(nc3ccccc32)c1C#N (stereo not drawn) -13% [at 0.015 µM, 100% = signal doubled over neutral wells], O=C(Cc1ccsc1)NNC(=O)c1ccccc1Cl -13.6%, O=C(NCc1ccco1)c1ccc2c(=O)n(CCC3=CCCCC3)c(=O)[nH]c2c1 -21.9%, Cc1cc2nc(-c3ccc(Cl)cc3)c(Cc3ccsc3)n2c(C)c1Br -39.9% [at 11 µM, 100% = signal doubled over neutral wells], COc1ccc(C(=O)NCC(=O)OCC(=O)Nc2sccc2C#N)cc1OC 24.5%, COc1ccc(C(=O)NCC(=O)OCC(=O)NC2CCCCCC2)cc1OC 19.5%, COc1ccc2[nH]c3c(NCCCN4CCCC4=O)ncnc3c2c1 11.2% [at 1.2 µM, 100% = signal doubled over neutral wells], Cc1ccc(S(=O)(=O)/N=C(/Nc2cccc(O)c2)c2ccccc2)cc1 48.6%, COc1cc(C(=O)Nc2cc(C(F)(F)F)ccc2N2CCOCC2)ccc1OCC(=O)N1CCOCC1 -13.6% [at 3.8 µM, 100% = signal doubled over neutral wells], Cc1ccc(C)c(S(=O)(=O)Nc2ccc(C(=O)N3CCC3)cc2)c1 27.7%, Cc1c(-c2cccc(Cl)c2)nc2ccccc2c1C(=O)NC1CC1 35.1% [at 1.2 µM, 100% = signal doubled over neutral wells], Cc1cc(C)cc(Cn2c3ccc(NC(=S)NCc4ccccc4F)cc3c(=O)n2C)c1 -51.1%, O=c1c2[nH]cnc2n(-c2ccc(F)cc2)c(=O)n1Cc1ccccc1 25.9% [at 0.42 µM, 100% = signal doubled over neutral wells], COC(=O)c1cccc(-n2c(=O)n(Cc3ccccc3)c(=O)c3[nH]cnc32)c1C 38.9% [at 11 µM, 100% = signal doubled over neutral wells], CN(Cc1ccccc1)c1ncnc2[nH]ncc12 19.1% [at 3.8 µM, 100% = signal doubled over neutral wells], Nn1c(C2CCCCC2)nc2ccccc2c1=O -24.8% [at 0.42 µM, 100% = signal doubled over neutral wells], CC(O)c1nc2ccccc2n1C1CCCCC1 (stereo not drawn) -13.8% [at 3.8 µM, 100% = signal doubled over neutral wells], O=C(O)COc1ccc2c3c(c(=O)oc2c1)CCC3 -18%, CCOC(=O)Cc1cc(=O)n2[nH]c(-c3ccc(C)cc3)cc2n1 26.5% [at 0.015 µM, 100% = signal doubled over neutral wells], O=C(CCS(=O)(=O)c1ccc(Cl)cc1)Nc1ccc(N2CCOCC2)cc1 26.5% [at 0.0016 µM, 100% = signal doubled over neutral wells], CCOc1ccc(CCNC(=O)CCC(=O)c2cccs2)cc1OCC -10.4% [at 0.0016 µM, 100% = signal doubled over neutral wells], CCOc1cccc2cc(C(=O)Nc3cc(C)on3)c(=O)oc12 -15.3% [at 0.42 µM, 100% = signal doubled over neutral wells], O=C(NCCc1ccccc1)c1cc(-c2ccc3c(c2)OCO3)on1 -16.8% [at 0.015 µM, 100% = signal doubled over neutral wells], C=CCNC(=O)c1cc(-c2ccc3c(c2)OCO3)on1 -23.5%, CC(=O)Cc1nsc(NC(=O)c2ccc(-c3cccc(Cl)c3)o2)n1 -41.3%, CCc1cc2c(COC(=O)c3cccc(S(C)(=O)=O)c3)cc(=O)oc2cc1O -21.8%, COCCNc1nc(NCCCN2CCCC2=O)c2sccc2n1 -21.2% [at 0.005 µM, 100% = signal doubled over neutral wells], CN(C)c1ncnc2sc(-c3ccccc3)cc12 75.3%, CCOC(=O)c1cnc2c(cnn2C)c1Oc1ccc(OC)cc1 -8.37% [at 0.135 µM, 100% = signal doubled over neutral wells], C=C(C)n1c(=O)n(Cc2ccccc2C)c2ccccc21 -20.9% [at 0.0016 µM, 100% = signal doubled over neutral wells], COc1ccc(CC(=O)OCC(=O)N2CCc3ccccc32)cc1OC -17.9% [at 0.135 µM, 100% = signal doubled over neutral wells], COc1ccc(CN(C)C(=O)CCN=C2NS(=O)(=O)c3ccccc32)c(OC)c1 -22.4% [at 0.015 µM, 100% = signal doubled over neutral wells], O=C1Nc2ccccc2N(C(=O)c2ccc3ccccc3c2)C1c1nc2ccccc2[nH]1 (stereo not drawn) -24.4% [at 11 µM, 100% = signal doubled over neutral wells]
